Screening data (PubChem BioAssay)
An excerpt weighted towards active compounds, which were near 4% of everything screened.
MazEF act: activators of E. coli MazEF toxin-antitoxin RNase. activation, % at 20 µM. FAM/BHQ RNA-DNA oligo cleavage fluorescence, 5 h. P0AE70. hit rate 0.32% among 350,000. AID 504720; in the data active = activation above about 50%
Target sequence (P0AE70 whole entry, looked up): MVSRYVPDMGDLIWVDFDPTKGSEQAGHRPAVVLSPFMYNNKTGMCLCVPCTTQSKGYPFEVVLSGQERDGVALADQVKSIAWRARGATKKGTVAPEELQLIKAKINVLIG
CCHFV vOTU inh: blocks the CCHF virus ovarian tumor domain protease; hit rate 0.55% among 370,000; inhibition, % at 11.5 µM; CCHFV vOTU protease, Pep-AMC fluorescence; AID 651958; also: 0% = vehicle wells with enzyme and 100% = no enzyme wells
Mtb FBA inh: inhibitors of M. tuberculosis fructose-bisphosphate aldolase; inhibition, % at 1 µM; hit rate 2.3% among 360,000; AID 588726; purified M. tuberculosis FBA, fluorescence read-out; P9WQA3; in the data active = inhibition above about 27%;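 also: 0% = vehicle and 100% = reference inhibitor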
Target sequence (P9WQA3 whole entry, looked up): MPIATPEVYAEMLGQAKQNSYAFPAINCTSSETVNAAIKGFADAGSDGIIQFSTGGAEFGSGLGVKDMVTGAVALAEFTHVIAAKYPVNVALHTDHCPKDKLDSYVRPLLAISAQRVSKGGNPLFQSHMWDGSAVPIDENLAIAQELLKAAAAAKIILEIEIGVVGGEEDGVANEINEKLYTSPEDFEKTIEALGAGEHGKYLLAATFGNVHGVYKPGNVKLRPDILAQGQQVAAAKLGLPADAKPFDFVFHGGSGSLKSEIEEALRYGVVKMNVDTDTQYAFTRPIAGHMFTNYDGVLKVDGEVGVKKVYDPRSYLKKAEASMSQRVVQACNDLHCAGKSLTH
GDH-TPI counter-1: counter-screen for M. tuberculosis FBA inhibitors: GDH-TPI coupled enzymes. hit rate 1.2% among 360,000. GDH-TPI coupled enzyme counterscreen, NADH absorbance. AID 588335. inhibition, % at 4.8 µM;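 also: 0% = DMSO wells and 100% = wells lacking the enzyme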
Mtb betalactam: beta-lactam sensitization of Mtb H37Rv | M. tuberculosis H37Rv growth with meropenem, percent inhibition | inhibition, % at 25 µM | hit rate 0.27% among 330,000 | AID 434955; call rule not given here;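 also: growth measured after seven days incubation then overnight dye step; 0% = bacteria only wells and 100% = bacteria with antibiotic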
Mtb FBA inh conf: Mtb FBA inhibition, confirmed; shares compounds with Mtb FBA inh; purified M. tuberculosis FBA, fluorescence read-out; inhibition, % at 1 µM; hit rate 78% among 5,600; in the data active = inhibition above about 27%;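 also: 0% = vehicle wells and 100% = reference inhibitor wells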
GDH-TPI counter-2: GDH-TPI inhibition counter-screen for FBA inhibitors | shares compounds with Mtb FBA inh | GDH-TPI coupled enzyme counterscreen, fluorescence | inhibition, % at 1 µM | hit rate 81% among 5,600 | AID 652141; in the data active = inhibition above about 10%
* hit, by the source's call; / = no result given; + = active, no number. Rule as the data show it, unless noted: active = inhibition above about 30%; inactive = the rest.

SMILES | MazEF act | CCHFV vOTU inh | Mtb FBA inh | GDH-TPI counter-1 | Mtb betalactam | Mtb FBA inh conf | GDH-TPI counter-2
CCN1C(=O)CS/C1=N\S(=O)(=O)c1ccc(C)cc1 | -1 | -8 | 47* | 4 | -10 | 77* | 79*
CCN(CC)CC(=O)Nc1c2c(nc3ccccc13)N(C)CC2 | 7 | -25 | 48* | 12 | 6 | / | +
COc1cccc(N(C)C(=O)[C@@H](C)[C@@H](O)c2ccc(Cl)cc2)c1 | / | -7 | / | / | / | / | /
COc1ccc(-c2nnc(SCC(=O)N/N=C\C=C/c3ccco3)n2-c2ccc(C)cc2)cc1 | / | 18 | / | / | / | / | /
Cc1ccc2nc(-c3ccc(NC(=O)CCN4C(=O)c5ccccc5C4=O)cc3)sc2c1 | -36 | -86 | 97* | 10 | 8 | 162* | 122*
CCOc1ccc(NC(=O)CN(C)C(=O)c2cc(-c3ccc(OC)cc3)nc3ccccc23)cc1OCC | -11 | -23 | 28* | 9 | -7 | 51* | 39*
COC(=O)C1CN(CCO)CCS(=O)(=O)N1Cc1cccc(Cl)c1 (stereo not given) | / | -6 | / | / | / | / | /
CCN(CC)CCCNC(=O)c1cn(CCOC)c(=O)c2c1c1ccccc1n2C | 2 | -22 | 29* | 5 | 8 | 102* | 96*
O=C1c2ccccc2NC(c2ccccc2)N1CCCN1CCOCC1 (stereo not given) | 4 | -68 | 48* | 9 | -6 | 123* | 107*
CN1CN(C)c2cccc3cccc1c23 | -3 | -85 | 98* | 16 | -2 | 48* | 40*
COc1ccc(OC)c(CN2C(=O)CCCC2(C)c2nnnn2C2CCCC2)c1 (stereo not given) | / | -3 | / | / | / | / | /
O=C(NNC(=O)c1cc2ccccc2cc1O)Nc1ccc(Br)cc1 | -3 | -18 | 28* | 12 | 3 | 106* | 91*
N#Cc1cc2cc3c(cc2nc1SCC(=O)N1CCOCC1)OCO3 | 2 | -5 | 3 | -3 | -3 | / | /
Cc1ccc(CN2C(=O)c3ccccc3NC2c2ccccn2)cc1 (stereo not given) | 5 | -53 | 31* | -5 | -2 | 63* | 51*
CCCCNC[C@@]12CO[C@H](c3ccc(Cl)cc3)N1[C@@H](c1ccc(Cl)cc1)SC2 | / | 7 | / | / | / | / | /
COc1ccc(C2CC(c3cccs3)=NN2S(=O)(=O)c2ccc(C)cc2)cc1 (stereo not given) | 1 | 5 | 0 | 9 | -13 | / | /
COc1ccc(S[C@]2(C(=O)N(C)C)CC(=O)N(C(=O)c3ccccc3)[C@@H]2c2ccc(OC)cc2)cc1 | / | -2 | / | / | / | / | /
COc1cc(/C=N\NC(=O)CNC(=O)C2COc3ccccc3O2)ccc1O (stereo not given) | 5 | 2 | 1 | 24 | 0 | / | /
C[C@@H](NC(=O)c1cc2c([nH]c3ccccc32)c(-c2ccccc2)n1)C(=O)O | -5 | -28 | 29* | 7 | -6 | 71* | 61*
CN(CCOC(=O)c1cccs1)C1CN(Cc2cn(Cc3ccccc3Cl)nn2)S(=O)(=O)C1 (stereo not given) | / | 5 | / | / | / | / | /
CNc1cncc(-c2ccc(F)cc2F)n1 | / | -200 | 112* | 14 | / | 104* | 68*
OCc1nc2nc(Cl)c(Cl)nc2[nH]1 | -34 | -7 | 11 | 27 | 3 | / | /
O=C(NCCc1ccc(F)cc1)c1cc2ccccn2n1 | / | 14 | / | / | / | / | /
COC(=O)[C@]12CCCCC=C1N(Cc1ccc(OC)cc1)C(=O)[C@@H]2CC(=O)N1CCCC1 | / | 5 | / | / | / | / | /
CCCCN1C(=O)N2Cc3ccc(C)cc3C2CS1(=O)=O (stereo not given) | / | -9 | / | / | / | / | /
SMILES | MazEF act | CCHFV vOTU inh | Mtb FBA inh | GDH-TPI counter-1 | Mtb betalactam | Mtb FBA inh conf | GDH-TPI counter-2
COc1ccc(Cn2c(N)c(S(=O)(=O)c3cccs3)c3nc4ccccc4nc32)cc1 | -2 | -8 | 49* | 13 | -3 | 115* | 79*
O=C(OCC(=O)N1CCCc2ccccc21)c1ccccc1NCCO | -3 | -98 | 99* | -9 | -9 | 148* | 140*
O=C(/C=C/Nc1ccccc1)c1ccccc1 | -2 | 29 | -2 | 17 | -3 | / | /
COC(=O)[C@]12C[C@H](CC(=O)NCc3ccc(OC)c(OC)c3)C(=O)N(CCC3=CCCCC3)C1=C[C@H](C1CCCC1)O[C@@H]2C | / | 14 | / | / | / | / | /
Cc1nc2nc(Cc3ccccc3)[nH]n2c(=O)c1Cl | -4 | 1 | 29* | -7 | 12 | 49* | 50*
COC(=O)c1sc(NC(=O)c2ccco2)c(C#N)c1C | -1 | 14 | 2 | 0 | -1 | / | /
CC1(C)Oc2ccc3ccc(=O)oc3c2/C(=C/O)C1=O | -16 | -21 | 44* | 20 | 1 | 153* | 119*
CCOc1ccc(CNC(=O)c2ccc3c(c2)N(CC)CCS3)cc1 | 2 | -61 | 71* | 6 | -2 | 122* | 88*
CCOC(=O)CN(c1ccccn1)S(=O)(=O)c1ccccc1 | 10 | -2 | 35* | 8 | 1 | -2 | -5
CC(=O)Nc1nc(CC(C)C)cc(-c2ccco2)c1C#N | 0 | -17 | 50* | -3 | -5 | 177* | 146*
CSc1ccc(/C=C/C(=O)N2CCCN(C)CC2)cc1 | 7 | -20 | 32* | 18 | 3 | 52* | 45*
COc1ccccc1Oc1coc2cc(O)ccc2c1=O | -7 | -37 | 31* | 24 | 4 | + | +
Cc1ccn2cc(CCNC(=O)COc3ccccc3)nc2c1 | 3 | -13 | 35* | -6 | -2 | 46* | 30*
Cc1ccc(COC(=O)c2nn(-c3ccccc3)nc2N)cc1 | -11 | -56 | 86* | 1 | -8 | 3 | -4
Cc1cc(/C=C2/C(=N)N3C(=NC2=O)SN=C3S(C)(=O)=O)c(C)n1-c1ccc(F)cc1 | -6 | 5 | 6 | 6 | -1 | / | /
Cc1nc2ccc(C(=O)N3CCN(C(=O)OCc4ccccc4)CC3)cc2n1C1CCCC1 | / | 5 | / | / | / | / | /
COC(=O)C[C@@H]1CC[C@@H]2[C@@H](COc3ccc(NC(=O)Nc4ccc(F)cc4)cc3C(=O)N2C)O1 | / | -7 | / | / | / | / | /
CSCC[C@H](NC(=O)Cc1c(C)c2c(cc(C)c3c(C)coc32)oc1=O)C(=O)O | 6 | -45 | 53* | 4 | -4 | + | 187*
COc1cc(NC(=O)CCC(=O)Nc2ccc3nc(N4CCOCC4)cc(C)c3c2)cc(OC)c1OC | 3 | -6 | 106* | 24 | -1 | 40* | 30*
CCCCc1cc(=O)oc2cc(OCC(=O)N3CCOCC3)ccc12 | 4 | -11 | 30* | 16 | 5 | 139* | 101*
CC(C)CN1C(=O)N2CCc3ccccc3C2CS1(=O)=O (stereo not given) | / | -4 | / | / | / | / | /
Oc1ccccc1CNc1cnc2ccccc2c1 | -1 | -31 | 40* | 13 | 98 | 5 | 3
Cc1c(CC(=O)O)c(=O)oc2cc(OCc3ccc(Br)cc3)ccc12 | 1 | -58 | 86* | 17 | -7 | 139* | 122*
Cc1cccn2c(=O)c3cc(C(=O)NC4CCCC4)c(=N)n(CCc4ccccc4)c3nc12 | -3 | -27 | 63* | 5 | 89 | 119* | 78*
O=C(Nc1cc(Sc2ccccn2)cc([N+](=O)[O-])c1)c1ccc(Cl)cc1 | 17 | 4 | 2 | 10 | 0 | / | /
CCc1ccc(Cn2c(=O)n(Cc3ccc(C(=O)NCCCOC)cc3)c(=O)c3ccccc32)cc1 | / | -1 | / | / | / | / | /
